According to PubChem BioAssay:
Results filed as inconclusive are left out. Active and inactive are the calls of the source. Unless noted, the rule behind the calls is not given here.

Key:
[1] = LFS_MB_P medulloblastoma growth inhibition, cell-based, chromothripsis tumors, cisplatin or BGB combos (AID 1671449; in the data active = inhibition above about 80%;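 note: cells exposed for 96 hours; 0% = vehicle DMSO and 100% = killing by high DMSO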); conditions: LFS_MB_P medulloblastoma cells
[2] = HDN33 neuroblastoma growth inhibition, cell-based, chromothripsis tumors, cisplatin or BGB combos (AID 1671450; in the data active = inhibition above about 80%;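 note: cells exposed to compound for four days; 0% = vehicle DMSO and 100% = cell killing by high DMSO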); conditions: HDN33 neuroblastoma cells, stronger effect = higher value
[3] = HTB85 osteosarcoma cell growth inhibition, synergistic combos for chromothripsis tumors, BGB or cisplatin IC20 combos (AID 1671453; in the data active = inhibition above about 80%;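 note: cells exposed for 96 hours before readout; 0% = vehicle DMSO and 100% = high DMSO killing control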); conditions: HTB85 osteosarcoma cells, drug combinations, stronger effect = higher value
[4] = MDA-MB-436 breast carcinoma cell growth inhibition, synergistic combos for chromothripsis tumors, BGB or cisplatin combos (AID 1671458); conditions: MDA-MB-436 breast carcinoma growth inhibition, drug combinations, stronger effect = higher value;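 note: cells exposed for 96 hours; 0% = vehicle DMSO and 100% = killing by high DMSO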
[5] = growth inhibition of BT084 medulloblastoma cells, cell-based, ICGC_MB145, cisplatin and BGB IC40 combos (AID 1671461; in the data active = inhibition above about 80%;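 note: cells exposed to drugs for 96 hours; 0% = vehicle DMSO and 100% = high DMSO full killing control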); conditions: drug combinations, stronger effect = higher value
[6] = growth inhibition of RCMB18 medulloblastoma cells, cell-based, cisplatin and BGB IC40 combos (AID 1671462; in the data active = inhibition above about 80%;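 note: cells exposed to compound for four days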); conditions: stronger effect = higher value
[7] = growth inhibition of CRL1545 osteosarcoma cells, cell-based, cisplatin and BGB IC20 combos (AID 1671464; in the data active = inhibition above about 80%;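 note: cells exposed to compound for 96 hours before readout; 0% = vehicle DMSO and 100% = high DMSO killing control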); conditions: stronger effect = higher value
[8] = target: ATP-dependent translocase ABCB1 (Homo sapiens) (UniProt P08183); assay: MDR1 (ABCB1) efflux transporter inhibition, cell-based (AID 377; in the data active = fluorescence slope change above about 50%); conditions: MDR1-expressing cells, fluorescent substrate accumulation slope; stronger effect = higher value; concentration not given here
[9] = reducers of polyQ inclusions in PC12 cells, cell-based, NGF-treated PC12, GFPQ80 (AID 1614); conditions: PC12 NGF-treated GFP-polyQ80 inclusion reduction;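 note: lower means fewer inclusions and 0 means no inclusions at all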
[10] = circadian clock period modulators, cell-based, LOPAC library, luminescence reporter (AID 2774); conditions: circadian reporter cells, at 7 µM, actives lie on both sides;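 note: values are relative to mean of DMSO wells on each plate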
[11] = test system: Hepatitis C virus NS3 helicase; assay: HCV NS3 helicase inhibitors, primary screen, biochemical, fluorescence polarization, LOPAC1280 library (AID 687035; in the data active = inhibition above about 37%); conditions: Purified HCV NS3 helicase, Cy5-dT15 ssDNA binding fluorescence polarization; stronger effect = higher value; concentration not given here
[12] = Cy5 fluorescence quenching or enhancement artefacts, artefact control for HCV NS3 helicase inhibitor project, biochemical, LOPAC1280 (AID 687037); conditions: Cy5-DNA-NS3h complex fluorescence interference counterscreen
[13] = growth inhibition of DIPG glioma cells, dose response, cell-based, SU-DIPG-XVII, MIPE5.0, CellTiter-Glo, qHTS (AID 1347060; cut-off not given, nearly all actives have AC50 up to about 26 µM;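 for AC50: cells exposed to compound for 48 hours before viability readout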); conditions: SU-DIPG-XVII viability, CellTiter-Glo ATP luminescence
[14] = growth inhibition of DIPG glioma cells, dose response, cell-based, SU-DIPG-XIII, MIPE4.0, CellTiter-Glo, qHTS (AID 1347061; cut-off not given, nearly all actives have AC50 up to about 37 µM;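 note: cells exposed to compound for 48 hours before readout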); conditions: SU-DIPG-XIII viability, CellTiter-Glo ATP luminescence
[15] = growth inhibition of DIPG glioma cells, dose response, cell-based, JHH-DIPG-1, MIPE4.0, CellTiter-Glo, qHTS (AID 1347062; cut-off not given, nearly all actives have AC50 up to about 27 µM;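 for AC50: cells exposed to compound for two days before readout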); conditions: JHH-DIPG-1 viability, CellTiter-Glo ATP luminescence
[16] = growth inhibition of DIPG glioma cells, dose response, cell-based, SU-DIPG-IV, MIPE4.0, CellTiter-Glo, qHTS (AID 1347063; cut-off not given, nearly all actives have AC50 up to about 30 µM;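 note: compound exposure lasted 48 hours before the viability readout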); conditions: SU-DIPG-IV viability, CellTiter-Glo ATP luminescence
[17] = SU-DIPG-VI glioma cell viability, MIPE4.0 library, CellTiter-Glo luminescence, qHTS (AID 1347066; cut-off not given, nearly all actives have AC50 up to about 30 µM;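 note: cells exposed to compound for 48 hours before readout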); conditions: CellTiter-Glo ATP luminescence
[18] = JHH-DIPG-1 glioma cell viability, MIPE5.0 library, CellTiter-Glo luminescence, qHTS (AID 1347067; cut-off not given, nearly all actives have AC50 up to about 26 µM;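 note: cells exposed to compound for 48 hours before readout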); conditions: JHH-DIPG-1 glioma viability, CellTiter-Glo ATP luminescence
[19] = SU-DIPG-XXV glioma cell viability, MIPE5.0 library, qHTS (AID 1347068; cut-off not given, nearly all actives have IC50 up to about 30 µM;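 for IC50: cells exposed to compound for 48 hours before viability readout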)
[20] = phospholipid biosynthesis inhibitors in animal cells, primary screen, cell-based, LOPAC library, screen 4 (AID 1347384); conditions: phospholipid biosynthesis inhibition screen, at 10 µM
[21] = at 0.5 µM, stronger effect = higher value
[22] = measured here: combination with BGB IC20, at 0.005 µM
[23] = measured here: combination with BGB IC40, at 0.005 µM
[24] = measured here: combination with BGB IC40, at 0.05 µM
[25] = measured here: combination with cisplatin, at 0.5 µM, stronger effect = higher value
[26] = measured here: combination with cisplatin, at 5 µM, stronger effect = higher value
[27] = measured here: with BGB IC20 combination, at 0.5 µM
[28] = measured here: with cisplatin IC20 combination, at 0.5 µM
[29] = measured here: with BGB IC20, at 0.5 µM
[30] = measured here: with BGB IC20, at 5 µM
[31] = measured here: with cisplatin IC20, at 0.5 µM
[32] = measured here: with cisplatin IC20, at 5 µM
[33] = measured here: BGB combination, at 0.5 µM

Chain of ATP-dependent translocase ABCB1 (Homo sapiens) (P08183 whole entry, looked up): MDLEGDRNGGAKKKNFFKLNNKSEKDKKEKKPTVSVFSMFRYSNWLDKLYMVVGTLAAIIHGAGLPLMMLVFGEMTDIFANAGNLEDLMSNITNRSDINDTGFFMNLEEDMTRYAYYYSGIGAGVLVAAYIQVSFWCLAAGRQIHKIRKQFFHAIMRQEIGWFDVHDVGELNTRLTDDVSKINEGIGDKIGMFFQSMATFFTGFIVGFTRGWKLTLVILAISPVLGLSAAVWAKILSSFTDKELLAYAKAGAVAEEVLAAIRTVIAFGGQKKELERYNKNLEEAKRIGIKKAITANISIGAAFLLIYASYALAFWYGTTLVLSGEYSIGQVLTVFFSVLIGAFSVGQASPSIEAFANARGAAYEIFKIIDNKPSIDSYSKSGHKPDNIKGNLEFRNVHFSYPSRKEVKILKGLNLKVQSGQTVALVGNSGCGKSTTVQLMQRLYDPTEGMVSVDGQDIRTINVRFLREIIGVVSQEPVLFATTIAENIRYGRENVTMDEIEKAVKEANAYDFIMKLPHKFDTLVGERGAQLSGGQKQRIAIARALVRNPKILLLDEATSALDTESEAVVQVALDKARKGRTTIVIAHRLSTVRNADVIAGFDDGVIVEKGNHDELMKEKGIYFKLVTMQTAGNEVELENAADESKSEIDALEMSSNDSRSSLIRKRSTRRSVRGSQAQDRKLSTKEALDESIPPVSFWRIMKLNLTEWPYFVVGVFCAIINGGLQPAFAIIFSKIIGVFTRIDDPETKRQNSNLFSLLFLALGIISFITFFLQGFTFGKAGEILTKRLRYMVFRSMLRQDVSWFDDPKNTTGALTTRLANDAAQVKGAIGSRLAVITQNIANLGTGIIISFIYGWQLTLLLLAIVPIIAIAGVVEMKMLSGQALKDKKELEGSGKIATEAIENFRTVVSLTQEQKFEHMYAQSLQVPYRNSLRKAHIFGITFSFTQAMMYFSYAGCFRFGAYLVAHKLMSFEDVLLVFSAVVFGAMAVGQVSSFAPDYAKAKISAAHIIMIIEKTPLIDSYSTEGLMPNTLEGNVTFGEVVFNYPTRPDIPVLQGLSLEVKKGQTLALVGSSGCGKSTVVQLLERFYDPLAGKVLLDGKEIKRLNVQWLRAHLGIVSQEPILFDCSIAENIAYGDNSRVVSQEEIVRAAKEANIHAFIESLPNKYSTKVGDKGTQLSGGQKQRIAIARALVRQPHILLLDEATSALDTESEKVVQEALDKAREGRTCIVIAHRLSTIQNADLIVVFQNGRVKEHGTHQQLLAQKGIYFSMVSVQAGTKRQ

O=C(O)CCCc1ccccc1
inhibition [1, 21]: -32.4% (inactive) | inhibition [1, 22]: -18.8% | inhibition [1, 23]: -12.3% | inhibition [1, 24]: -22.2% | inhibition [1, 25]: -35% | inhibition [1, 26]: -11.6% | inhibition ([2]; BGB combo, at 5 µM): -16.9% | inhibition ([2]; at 0.5 µM): -18.6% (inactive) | inhibition ([2]; cisplatin combo, at 5 µM): 0.505% | inhibition [2, 27]: -6.08% | inhibition [2, 28]: -19.1% | inhibition ([2]; single agent, at 5 µM): -3.58% | inhibition ([3]; at 0.5 µM): -13.7% (inactive) | inhibition [3, 29]: -24.4% | inhibition [3, 30]: -45.4% | inhibition [3, 31]: -14.6% | inhibition [3, 32]: -12.8% | inhibition ([3]; single agent, at 5 µM): -16.3% | inhibition ([4]; at 0.5 µM): -11.5% (inactive) | inhibition [4, 33]: -6.89% | inhibition ([4]; measured here: BGB combination, at 5 µM): -6.08% | inhibition ([4]; measured here: cisplatin combination, at 0.5 µM): -24.1% | inhibition ([4]; measured here: cisplatin combination, at 5 µM): -11.2% | inhibition ([5]; at 0.5 µM): -24.2% (inactive) | inhibition ([5]; cisplatin combination, at 0.5 µM): 2.11% | inhibition ([5]; cisplatin combination, at 5 µM): -2.13% | inhibition ([5]; measured here: BGB IC40 combination 0.05 uM, at 0.05 µM): -5.38% | inhibition ([5]; single agent, at 5 µM): -9.5% | inhibition ([6]; at 0.5 µM): -15.3% (inactive) | inhibition ([6]; cisplatin combo, at 5 µM): -6.28% | inhibition ([6]; measured here: BGB IC40 combination, at 0.05 µM): -18% | inhibition ([6]; measured here: combination with cisplatin, at 0.5 µM): -7.69% | inhibition ([6]; single agent, at 5 µM): 28.4% | inhibition ([7]; at 0.5 µM): -23.7% (inactive) | inhibition [7, 27]: -4.31% | inhibition [7, 28]: -36.4% | inhibition ([7]; single agent, at 0.05 µM): -12.3% | inhibition ([7]; single agent, at 5 µM): 9.33%

NNCCc1ccccc1
fluorescence slope change [8]: 67.1% (active) | inclusion score [9]: 2 | period change [10]: 0.145 h (inactive) | inhibition [11]: -1% (inactive) | fluorescence ratio (interference) [12]: 0.9 (inactive) | outcome [13]: inactive | AC50 [14]: 9.35 µM (active) | outcome [15]: inactive | AC50 [16]: 13.2 µM (active) | outcome [17]: inactive | outcome [18]: inactive | outcome [19]: inactive | outcome [20]: inactive

COc1ccccc1OCCNCC(O)COc1cccc2[nH]c3ccccc3c12 (centres undefined)
inhibition [11]: -2% (inactive) | fluorescence ratio (interference) [12]: 1 (inactive) | outcome [15]: inactive | outcome [20]: inactive

CCc1cc(C(N)=S)ccn1
inclusion score [9]: 2 | outcome [13]: inactive | outcome [14]: inactive | outcome [15]: inactive | outcome [16]: inactive | outcome [17]: inactive | outcome [18]: inactive | outcome [19]: inactive

CCN(Cc1ccncc1)C(=O)C(CO)c1ccccc1 (centres undefined)
fluorescence slope change [8]: 82.5% (active) | inclusion score [9]: 1 | period change [10]: 0.035 h (inactive) | inhibition [11]: -6% (inactive) | fluorescence ratio (interference) [12]: 0.9 (inactive) | outcome [20]: inactive

O=C(C1CCCCC1)N1CC(=O)N2CCc3ccccc3C2C1 (centres undefined)
inclusion score [9]: 2 | period change [10]: 0.13 h (inactive) | inhibition [11]: -3% (inactive) | fluorescence ratio (interference) [12]: 1 (inactive) | AC50 [13]: 26.3 µM (active) | outcome [14]: inactive | outcome [15]: inactive | outcome [16]: inactive | outcome [17]: inactive | outcome [18]: inactive | outcome [19]: inactive | outcome [20]: inactive

N[C@@H](Cc1cc(I)c(Oc2cc(I)c(O)c(I)c2)c(I)c1)C(=O)O
fluorescence slope change [8]: 62.7% (active) | outcome [13]: inactive | outcome [14]: inactive | outcome [15]: inactive | outcome [18]: inactive | outcome [19]: inactive

CC1Cc2ccccc2N1NC(=O)c1ccc(Cl)c(S(N)(=O)=O)c1 (centres undefined)
inclusion score [9]: 2 | outcome [13]: inactive | outcome [14]: inactive | outcome [15]: inactive | outcome [16]: inactive | outcome [18]: inactive | outcome [19]: inactive

CCCc1cc(=O)[nH]c(=S)[nH]1
fluorescence slope change [8]: -6.8% (inactive) | inclusion score [9]: 2 | outcome [13]: inactive | outcome [14]: inactive | outcome [15]: inactive | outcome [16]: inactive | outcome [17]: inactive

O=C(O)c1cc(=O)c2c(OCC(O)COc3cccc4oc(C(=O)O)cc(=O)c34)cccc2o1
inclusion score [9]: 1 | outcome [13]: inactive | outcome [14]: inactive | outcome [15]: inactive | outcome [16]: inactive | outcome [17]: inactive | outcome [18]: inactive | outcome [19]: inactive

NNC(=O)c1ccncc1
fluorescence slope change [8]: 55.1% (active) | inclusion score [9]: 2 | outcome [13]: inactive | outcome [14]: inactive | outcome [15]: inactive | outcome [16]: inactive | outcome [17]: inactive | outcome [18]: inactive | outcome [19]: inactive

O=c1[nH]cnc2[nH]ncc12
inclusion score [9]: 2 | period change [10]: 0.19 h (inactive) | inhibition [11]: -4% (inactive) | fluorescence ratio (interference) [12]: 0.9 (inactive) | outcome [13]: inactive | outcome [14]: inactive | outcome [15]: inactive | outcome [16]: inactive | outcome [17]: inactive | outcome [18]: inactive | outcome [19]: inactive | outcome [20]: inactive

CCCc1nc2c(C)cc(-c3nc4ccccc4n3C)cc2n1Cc1ccc(-c2ccccc2C(=O)O)cc1
outcome [13]: inactive | outcome [14]: inactive | outcome [15]: inactive | outcome [16]: inactive | outcome [17]: inactive | outcome [18]: inactive | outcome [19]: inactive

CC(C[N+](C)(C)C)OC(N)=O (centres undefined)
inclusion score [9]: 2 | period change [10]: -0.04 h (inactive) | inhibition [11]: -2% (inactive) | fluorescence ratio (interference) [12]: 1 (inactive) | outcome [13]: inactive | outcome [14]: inactive | outcome [15]: inactive | outcome [17]: inactive | outcome [18]: inactive | outcome [19]: inactive | outcome [20]: inactive

O=C(O)c1cccnc1
inclusion score [9]: 2 | outcome [13]: inactive | outcome [14]: inactive | outcome [15]: inactive | outcome [17]: inactive | outcome [18]: inactive | outcome [19]: inactive

CC1=NS(=O)(=O)c2cc(Cl)ccc2N1
fluorescence slope change [8]: 82.3% (active) | period change [10]: 0.13 h (inactive) | inhibition [11]: -1% (inactive) | fluorescence ratio (interference) [12]: 1 (inactive) | outcome [20]: inactive

CC(COc1ccccc1)N(CCCl)Cc1ccccc1 (centres undefined)
period change [10]: 0.03 h (inactive) | inhibition [11]: -1% (inactive) | fluorescence ratio (interference) [12]: 1 (inactive) | outcome [13]: inactive | outcome [14]: inactive | outcome [15]: inactive | outcome [17]: inactive | outcome [18]: inactive | outcome [19]: inactive

O=C1c2c(O)ccc(O)c2C(=O)c2c(NCCNCCO)ccc(NCCNCCO)c21
period change [10]: -1.74 h (active) | inhibition [11]: 119% (active) | fluorescence ratio (interference) [12]: 0.5 (active) | AC50 [13]: 0.417 µM (active) | AC50 [14]: 18.7 µM (active) | AC50 [15]: 2.35 µM (active) | AC50 [16]: 6.62 µM (active) | AC50 [17]: 23.5 µM (active) | IC50 [19]: 18.6 µM (active) | outcome [20]: inactive | inhibition [1, 21]: -22.5% (inactive) | inhibition [1, 22]: -15.5% | inhibition [1, 23]: -3.49% | inhibition [1, 24]: -28% | inhibition [1, 25]: -39.3% | inhibition [1, 26]: 106% | inhibition ([2]; BGB combo, at 5 µM): 98.9% | inhibition ([2]; at 0.5 µM): 60.1% (inactive) | inhibition ([2]; cisplatin combo, at 5 µM): 99.3% | inhibition [2, 27]: 57.7% | inhibition [2, 28]: 53.6% | inhibition ([2]; single agent, at 5 µM): 99.3% | inhibition ([3]; at 0.5 µM): 94.8% (active) | inhibition [3, 29]: 90.1% | inhibition [3, 30]: 99.7% | inhibition [3, 31]: 97.6% | inhibition [3, 32]: 99.8% | inhibition ([3]; single agent, at 5 µM): 99.8% | inhibition ([4]; at 0.5 µM): 53.4% (inactive) | inhibition [4, 33]: 42.1%
